# Measurements as given in PubChem BioAssay AID1159580 (chemical genetic matrix, 2015).
# Among all 5,500 compounds or so, about 2,000 (36%) were called active. About 18% were inconclusive and are not listed. No stated cut-off is given here; in the data, active means normalized growth mostly below about 0.91 (no sharp cut-off); inconclusive means no clear call, values can overlap the other calls; inactive means mostly above about 0.92. The list shows a part of the results.
# Experiment: chemical genetic growth profiling, strain panel (AID 1159580);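 further: tested at 20 µM; growth read once vehicle control cultures reached saturation at 30 °C; 1 = growth at the plate median or of vehicle wells; lower values mean less growth of the strain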
# Conditions: growth OD
structure (smiles),measurement,setting,value
CC(=O)Oc1cc(-c2coc3cc(OC(C)=O)c(OC(C)=O)c(OC(C)=O)c3c2=O)cc(OC(C)=O)c1OC(C)=O,normalized growth,"S. cerevisiae deletion strains, locus YKL009W, strain mrt4, active compounds read low",1.05 (inactive)
same,normalized growth,"S. cerevisiae deletion strains, locus YKL068W, active compounds read low",1.01 (inactive)
same,normalized growth,"S. cerevisiae deletion strains, locus YKL085W, strain MDH1 (second series), active compounds read low",1.01 (inactive)
same,normalized growth,"S. cerevisiae deletion strains, locus YKL085W, strain MDH1, active compounds read low",1.01 (inactive)
same,normalized growth,"S. cerevisiae deletion strains, locus YKL160W, strain elf1, active compounds read low",0.926 (inactive)
same,normalized growth,"S. cerevisiae deletion strains, locus YKL190W, strain CNB1, active compounds read low",0.888 (active)
same,normalized growth,"S. cerevisiae deletion strains, locus YKR001C, strain vps1, active compounds read low",0.962 (inactive)
same,normalized growth,"S. cerevisiae deletion strains, locus YKR026C, strain gcn3, active compounds read low",0.979 (inactive)
same,normalized growth,"S. cerevisiae deletion strains, locus YKR091W, strain srl3, active compounds read low",0.985 (inactive)
same,normalized growth,"S. cerevisiae deletion strains, locus YLL001W, strain dnm1, active compounds read low",0.918 (inactive)
same,normalized growth,"S. cerevisiae deletion strains, locus YLL026W, active compounds read low",0.966 (inactive)
same,normalized growth,"S. cerevisiae deletion strains, locus YLL041C, strain sdh2, active compounds read low",0.967 (inactive)
same,normalized growth,"S. cerevisiae deletion strains, locus YLR027C, strain aat2, active compounds read low",0.964 (inactive)
same,normalized growth,"S. cerevisiae deletion strains, locus YLR039C, strain RIC1, active compounds read low",0.635 (active)
same,normalized growth,"S. cerevisiae deletion strains, locus YLR058C, strain SHM2, active compounds read low",0.272 (active)
same,normalized growth,"S. cerevisiae deletion strains, locus YLR102C, strain apc9, active compounds read low",1.03 (inactive)
same,normalized growth,"S. cerevisiae deletion strains, locus YLR113W, strain HOG1, active compounds read low",1.11 (inactive)
same,normalized growth,"S. cerevisiae deletion strains, locus YLR221C, strain rsa3, active compounds read low",0.911 (inactive)
same,normalized growth,"S. cerevisiae deletion strains, locus YLR258W, strain gsy2, active compounds read low",0.963 (inactive)
same,normalized growth,"S. cerevisiae deletion strains, locus YLR262C, strain YPT6 (second series), active compounds read low",0.887 (inactive)
same,normalized growth,"S. cerevisiae deletion strains, locus YLR262C, strain YPT6, active compounds read low",0.89 (inactive)
same,normalized growth,"S. cerevisiae deletion strains, locus YLR268W, strain sec22, active compounds read low",0.889 (inactive)
same,normalized growth,"S. cerevisiae deletion strains, locus YLR320W, strain mms22, active compounds read low",0.9 (inactive)
same,normalized growth,"S. cerevisiae deletion strains, locus YLR342W, strain FKS1 (second series), active compounds read low",0.659 (active)
same,normalized growth,"S. cerevisiae deletion strains, locus YLR342W, strain FKS1, active compounds read low",0.904 (active)
same,normalized growth,"S. cerevisiae deletion strains, locus YLR357W, strain rsc2, active compounds read low",0.77 (active)
same,normalized growth,"S. cerevisiae deletion strains, locus YLR370C, strain arc18, active compounds read low",0.909 (active)
same,normalized growth,"S. cerevisiae deletion strains, locus YLR371W, strain rom2, active compounds read low",0.801 (active)
same,normalized growth,"S. cerevisiae deletion strains, locus YLR384C, strain iki3, active compounds read low",0.965 (inactive)
same,normalized growth,"S. cerevisiae deletion strains, locus YLR418C, strain cdc73, active compounds read low",0.782 (active)
same,normalized growth,"S. cerevisiae deletion strains, locus YML016C, strain PPZ1, active compounds read low",0.71 (active)
same,normalized growth,"S. cerevisiae deletion strains, locus YML032C, strain rad52, active compounds read low",0.83 (active)
same,normalized growth,"S. cerevisiae deletion strains, locus YML120C, strain ndi1, active compounds read low",0.898 (active)
same,normalized growth,"S. cerevisiae deletion strains, locus YML124C, strain tub3, active compounds read low",1 (inactive)
same,normalized growth,"S. cerevisiae deletion strains, locus YMR058W, strain fet3, active compounds read low",0.698 (active)
same,normalized growth,"S. cerevisiae deletion strains, locus YMR078C, strain ctf18, active compounds read low",1.01 (inactive)
same,normalized growth,"S. cerevisiae deletion strains, locus YMR125W, strain sto1, active compounds read low",1.03 (inactive)
same,normalized growth,"S. cerevisiae deletion strains, locus YMR129W, active compounds read low",0.98 (inactive)
same,normalized growth,"S. cerevisiae deletion strains, locus YMR205C, strain PFK2, active compounds read low",0.896 (inactive)
same,normalized growth,"S. cerevisiae deletion strains, locus YMR223W, strain ubp8, active compounds read low",0.938 (inactive)
same,normalized growth,"S. cerevisiae deletion strains, locus YMR231W, strain pep5, active compounds read low",0.924 (active)
same,normalized growth,"S. cerevisiae deletion strains, locus YMR263W, strain SAP30, active compounds read low",0.734 (active)
same,normalized growth,"S. cerevisiae deletion strains, locus YMR307W, strain GAS1, active compounds read low",0.67 (inactive)
same,normalized growth,"S. cerevisiae deletion strains, locus YNL067W, strain RPL9B, active compounds read low",0.848 (active)
same,normalized growth,"S. cerevisiae deletion strains, locus YNL071W, strain lat1, active compounds read low",0.979 (inactive)
same,normalized growth,"S. cerevisiae deletion strains, locus YNL183C, strain NPR1, active compounds read low",0.988 (inactive)
same,normalized growth,"S. cerevisiae deletion strains, locus YNL209W, strain ssb2, active compounds read low",0.785 (active)
same,normalized growth,"S. cerevisiae deletion strains, locus YNL233W, strain BNI4, active compounds read low",0.824 (active)
same,normalized growth,"S. cerevisiae deletion strains, locus YNL248C, strain rpa49, active compounds read low",0.945 (inactive)
same,normalized growth,"S. cerevisiae deletion strains, locus YNL250W, strain rad50, active compounds read low",1.06 (inactive)
same,normalized growth,"S. cerevisiae deletion strains, locus YNL271C, strain bni1, active compounds read low",1.01 (inactive)
same,normalized growth,"S. cerevisiae deletion strains, locus YNL298W, strain CLA4, active compounds read low",0.998 (inactive)
same,normalized growth,"S. cerevisiae deletion strains, locus YNL307C, strain MCK1, active compounds read low",1.02 (inactive)
same,normalized growth,"S. cerevisiae deletion strains, locus YNL322C, strain KRE1 (second series), active compounds read low",0.972 (inactive)
same,normalized growth,"S. cerevisiae deletion strains, locus YNL322C, strain KRE1, active compounds read low",0.767 (active)
same,normalized growth,"S. cerevisiae deletion strains, locus YNR049C, strain mso1, active compounds read low",0.979 (inactive)
same,normalized growth,"S. cerevisiae deletion strains, locus YNR052C, strain pop2, active compounds read low",0.658 (active)
same,normalized growth,"S. cerevisiae deletion strains, locus YOL012C, strain htz1",0.316 (inactive)
same,normalized growth,"S. cerevisiae deletion strains, locus YOL147C, strain pex11, active compounds read low",0.694 (active)
same,normalized growth,"S. cerevisiae deletion strains, locus YOR001W, strain rrp6, active compounds read low",0.859 (active)
same,normalized growth,"S. cerevisiae deletion strains, locus YOR061W, strain CKA2, active compounds read low",0.887 (active)
same,normalized growth,"S. cerevisiae deletion strains, locus YOR069W, strain VPS5, active compounds read low",0.904 (active)
same,normalized growth,"S. cerevisiae deletion strains, locus YOR070C, strain gyp1, active compounds read low",0.937 (inactive)
same,normalized growth,"S. cerevisiae deletion strains, locus YOR080W, strain dia2, active compounds read low",0.899 (active)
same,normalized growth,"S. cerevisiae deletion strains, locus YOR083W, strain WHI5, active compounds read low",0.908 (inactive)
same,normalized growth,"S. cerevisiae deletion strains, locus YOR106W, strain vam3, active compounds read low",0.778 (active)
same,normalized growth,"S. cerevisiae deletion strains, locus YOR136W, strain idh2, active compounds read low",1 (inactive)
same,normalized growth,"S. cerevisiae deletion strains, locus YOR144C, strain elg1, active compounds read low",0.797 (active)
same,normalized growth,"S. cerevisiae deletion strains, locus YOR184W, strain ser1, active compounds read low",0.905 (inactive)
same,normalized growth,"S. cerevisiae deletion strains, locus YOR231W, strain MKK1, active compounds read low",1.05 (inactive)
same,normalized growth,"S. cerevisiae deletion strains, locus YOR265W, strain rbl2, active compounds read low",0.946 (inactive)
same,normalized growth,"S. cerevisiae deletion strains, locus YOR270C, strain vph1, active compounds read low",0.564 (active)
same,normalized growth,"S. cerevisiae deletion strains, locus YOR290C, strain snf2, active compounds read low",0.322 (active)
same,normalized growth,"S. cerevisiae deletion strains, locus YOR316C, strain cot1, active compounds read low",1.02 (inactive)
same,normalized growth,"S. cerevisiae deletion strains, locus YPL051W, strain arl3, active compounds read low",0.847 (active)
same,normalized growth,"S. cerevisiae deletion strains, locus YPL055C, strain LGE1, active compounds read low",0.751 (active)
same,normalized growth,"S. cerevisiae deletion strains, locus YPL078C, strain atp4, active compounds read low",0.772 (active)
same,normalized growth,"S. cerevisiae deletion strains, locus YPL106C, strain sse1, active compounds read low",0.869 (inactive)
same,normalized growth,"S. cerevisiae deletion strains, locus YPL240C, strain hsp82, active compounds read low",0.961 (inactive)
same,normalized growth,"S. cerevisiae deletion strains, locus YPL256C, strain CLN2, active compounds read low",1.12 (inactive)
same,normalized growth,"S. cerevisiae deletion strains, locus YPR119W, strain clb2, active compounds read low",1.03 (inactive)
same,normalized growth,"S. cerevisiae deletion strains, locus YPR141C, strain kar3, active compounds read low",1.03 (inactive)
same,normalized growth,"S. cerevisiae deletion strains, locus YPR163C, strain tif3, active compounds read low",0.989 (inactive)
same,normalized growth,"S. cerevisiae deletion strains, locus YPR167C, strain met16, active compounds read low",0.953 (inactive)
same,normalized growth,"S. cerevisiae deletion strains, strain wtn01, active compounds read low",0.882 (active)
same,normalized growth,"S. cerevisiae strains, strain wild type, active compounds read low",0.75 (active)
